# Measured values: PubChem BioAssay AID1240 (Sanford-Burnham Center for Chemical Genomics, 2008)
# The whole screen tested about 50,000 compounds, of which about 800 (1.6%) showed an effect of 50% or more. For the sample, strong results were picked, then their nearest neighbours and some compounds at random.
# Target: Bcl-2-like protein 10 (Homo sapiens) (UniProt Q9HD36)
# Assay: Phenotype converters, Bcl-B/TR3 peptide binding displacement, primary biochemical FP (AID 1240);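 further: 0% = Bcl-B with tracer peptide and DMSO and 100% = tracer peptide lacking Bcl-B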
# Conditions: GST-Bcl-B / FITC-TR3 peptide fluorescence polarization; stronger effect = higher value; compound at 3.75 mg/L
# Sequence of Bcl-2-like protein 10 (Homo sapiens) (Q9HD36 whole entry, looked up): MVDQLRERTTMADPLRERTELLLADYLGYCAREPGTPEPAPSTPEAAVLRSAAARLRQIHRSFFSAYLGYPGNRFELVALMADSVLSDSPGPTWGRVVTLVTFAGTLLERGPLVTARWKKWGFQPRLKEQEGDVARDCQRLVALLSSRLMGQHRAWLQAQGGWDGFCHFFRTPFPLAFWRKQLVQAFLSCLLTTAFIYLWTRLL
row,Compound,displacement [%]
1,COc1ccc(N=C2NC(=O)/C(=C/c3ccc(Cl)cc3)S2)cc1,10.7
2,CN(C)Cc1c(O)ccc2cc(-c3nc4ccccc4s3)c(=O)oc12,110
3,Cc1cc(C)c(-n2c(O)c(/C=C3\C=Nc4ccccc43)c(=O)[nH]c2=O)c(C)c1,-4.1
4,COc1ccccc1N=Cc1c(O)c(C(=O)Nc2ccccc2)cc2ccccc12,105
5,CCOC(=O)C1=C(C)N=c2s/c(=C\c3ccc(NC(C)=O)cc3)c(=O)n2C1c1ccccc1 (centres undefined),-24.8
6,O=C(c1cccc([N+](=O)[O-])c1)c1ccc2c(c1)C(=O)N(c1ccccc1C(=O)O)C2=O,-2.7
7,O=C1CC(Nc2ccc(F)cc2)C(=O)N1c1ccccc1C(F)(F)F (centres undefined),1.1
8,CCOC(=O)C1=C(O)/C(=C/c2ccc(Cl)cc2)SC1=Nc1cccc2ccccc12,-11.7
9,CN(C)CCOC(=O)C12CCC3CC(CC(C3)C1)C2,11.3
10,Cc1nnc(C)n1/N=C/c1ccc(O)c(O)c1,15.9
11,COc1ccc(OC(C)C(=O)Nc2ccc(N(C)C)cc2)cc1 (centres undefined),9.1
12,Cc1ccc(C(=O)COc2cc(OCC(=O)c3ccc(C)cc3)c3c(C)cc(=O)oc3c2)cc1,10
13,COc1cc2nc(-c3ccc(Oc4ccc([N+](=O)[O-])cc4)cc3)oc(=O)c2cc1OC,10.6
14,Cc1ccc(/C=C2\SC(=S)N(CCC(=O)Nc3nccs3)C2=O)cc1,19.4
15,COc1ccc(C=C2C(=O)N(C)C(=O)N(C)C2=O)cc1OC,0.6
16,O=C(CC1S/C(=N\N=C\c2cccs2)NC1=O)Nc1ccc(Cl)c(Cl)c1 (centres undefined),7.8
17,O=C(Cn1cc(/C=C2/C(=O)NC(=S)N(c3ccccc3F)C2=O)c2ccccc21)Nc1ccccc1,30.7
18,O=C1c2ccccc2-c2onc3ccc(Cl)c1c23,40.4
19,O=C1c2ccccc2C(=O)c2c(NC3CCCCC3)cccc21,-2.9
20,CCc1ccccc1N1C(=O)/C(=C/c2cc(C)n(C)c2C)C(=O)NC1=S,8.1
21,Cc1ccccc1-n1c(C)cc(/C=N/NC(=O)CN2CCOCC2)c1C,-22.2
22,COc1cccc(CN2CCN(Cc3cccnc3)CC2)c1,-13.5
23,CCN(CC)c1ccc(/C=C2/C(=O)NN(c3ccc(C)c(Cl)c3)C2=O)c(O)c1,59.2
24,Cc1ccc(N2NC(=O)/C(=C/c3ccc(-c4ccc(S(N)(=O)=O)cc4)o3)C2=O)cc1,5.6
25,Cc1ccccc1NC(=O)c1ccc(C)c(S(=O)(=O)NCc2ccccc2)c1,-9.5

row,Compound,displacement [%]
1,Cc1n[nH]c(C)c1Sc1ccccc1N=Cc1cc(Cl)cc([N+](=O)[O-])c1O,117
2,COc1ccc(/C=C2/SC(=O)N(CC(=O)Nc3cc(C)on3)C2=O)cc1OC,12.8
3,COC(=O)c1ccc(C(=O)OC)c(NC(=O)/C=C/c2ccc(Cl)cc2)c1,-6.4
4,Cc1ccc(OCCn2cc(C=C3C(=O)NC(=O)NC3=O)c3ccccc32)cc1C,79.3
5,CCOc1ccc(C2C(C(=O)/C=C/c3ccccc3)=C(O)C(=O)N2CCCCCC(=O)O)cc1 (centres undefined),-1
6,O=C1NC(=S)N/C1=C\c1ccc(Oc2ccc([N+](=O)[O-])cn2)cc1,101
7,Cc1ccc(N2C(=O)c3ccc(C(=O)O)cc3C2=O)c(C)c1,1.6
8,CCN1C(=O)/C(=C\c2ccc(F)cc2)C(C(=O)OC)=C1C,34.2
9,O=C1c2ccccc2C(=O)N1c1ncc(Cc2cccc(C(F)(F)F)c2)s1,-5.8
10,O=C1NC(=S)S/C1=C/c1ccc(Oc2ccc(C(F)(F)F)cc2[N+](=O)[O-])c(Cl)c1,2.8
11,CNc1cc([N+](=O)[O-])ccc1N/C=C\C(=O)c1ccc2ccccc2c1,14.1
12,Cc1ccc(C(=O)N2CCC(Cc3ccccc3)CC2)o1,6.7
13,O=C1ON=C(c2ccccc2)/C1=C/c1cccnc1,-9.2
14,O=[N+]([O-])c1cccc(S(=O)(=O)N2CCc3ccccc3C2)c1,0
15,COc1cc(/C=N/N2C(=O)c3ccccc3C2=O)c([N+](=O)[O-])cc1OC,-1.8
16,CN1C(=O)/C(=C\c2ccc(-c3ccc(F)c(Cl)c3)o2)SC1=S,3.9
17,CCOC(=O)C1=C(O)/C(=C\c2ccc(OCC)cc2)N=C1C,18.1
18,O=C(Oc1ccc2ccccc2c1)c1cc([N+](=O)[O-])ccc1Cl,-0.9
19,CC(=O)CCc1oc2ccc(Br)cc2c1-c1ccc(C)o1,-10.4
20,COc1ccc(/C=N\N2CCN(c3ccccc3OC)CC2)cc1OC,-6.7
21,O=C(Nc1ccc(-c2nc3ncccc3o2)cc1)c1ccc(-c2ccc(Br)cc2)o1,88.1
22,N#Cc1c(-c2ccc(Br)cc2)cc(-c2ccco2)c(C#N)c1N,76.9
23,Cc1ccc(N2C(=O)NC(=O)/C(=C\c3ccc(-c4ccc([N+](=O)[O-])cc4Cl)o3)C2=O)cc1,87.2
24,Cc1cc(Cl)ccc1OCC(=O)NCC1CCCO1 (centres undefined),1.4
